Data as given in ChEMBL document CHEMBL1961873, “Compounds: GSK PKIS; Assays: Nanosyn kinase panel” (2012).

Assays:
[1] = target: T1, Inhibitor of nuclear factor kappa-B kinase subunit epsilon (Homo sapiens) (UniProt Q14164); details: at 1 µM;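 note: reported values are averaged percent inhibition figures against human IKKε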
T1 sequence (whole entry): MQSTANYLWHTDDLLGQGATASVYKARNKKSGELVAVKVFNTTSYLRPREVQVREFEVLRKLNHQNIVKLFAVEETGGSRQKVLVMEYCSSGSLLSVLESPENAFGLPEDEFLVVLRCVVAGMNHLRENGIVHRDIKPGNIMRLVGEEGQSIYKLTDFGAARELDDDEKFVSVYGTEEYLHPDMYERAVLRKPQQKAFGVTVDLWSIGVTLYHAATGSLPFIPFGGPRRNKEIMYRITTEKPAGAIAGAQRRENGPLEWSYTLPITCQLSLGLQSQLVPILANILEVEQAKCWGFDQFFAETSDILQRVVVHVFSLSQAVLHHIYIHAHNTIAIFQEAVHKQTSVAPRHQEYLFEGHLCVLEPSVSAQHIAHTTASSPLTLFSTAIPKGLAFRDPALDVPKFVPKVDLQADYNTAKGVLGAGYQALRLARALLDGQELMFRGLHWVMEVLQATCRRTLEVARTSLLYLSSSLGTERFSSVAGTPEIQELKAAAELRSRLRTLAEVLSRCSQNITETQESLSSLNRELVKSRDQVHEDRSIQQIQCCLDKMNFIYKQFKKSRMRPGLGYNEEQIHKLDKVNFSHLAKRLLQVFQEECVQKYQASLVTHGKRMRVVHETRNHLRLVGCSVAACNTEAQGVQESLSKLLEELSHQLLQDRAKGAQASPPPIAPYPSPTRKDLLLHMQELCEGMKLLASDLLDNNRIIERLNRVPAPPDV

[2] = target: T2, Serine/threonine-protein kinase Nek1 (Homo sapiens) (UniProt Q96PY6); details: at 0.1 µM
T2 sequence (whole entry): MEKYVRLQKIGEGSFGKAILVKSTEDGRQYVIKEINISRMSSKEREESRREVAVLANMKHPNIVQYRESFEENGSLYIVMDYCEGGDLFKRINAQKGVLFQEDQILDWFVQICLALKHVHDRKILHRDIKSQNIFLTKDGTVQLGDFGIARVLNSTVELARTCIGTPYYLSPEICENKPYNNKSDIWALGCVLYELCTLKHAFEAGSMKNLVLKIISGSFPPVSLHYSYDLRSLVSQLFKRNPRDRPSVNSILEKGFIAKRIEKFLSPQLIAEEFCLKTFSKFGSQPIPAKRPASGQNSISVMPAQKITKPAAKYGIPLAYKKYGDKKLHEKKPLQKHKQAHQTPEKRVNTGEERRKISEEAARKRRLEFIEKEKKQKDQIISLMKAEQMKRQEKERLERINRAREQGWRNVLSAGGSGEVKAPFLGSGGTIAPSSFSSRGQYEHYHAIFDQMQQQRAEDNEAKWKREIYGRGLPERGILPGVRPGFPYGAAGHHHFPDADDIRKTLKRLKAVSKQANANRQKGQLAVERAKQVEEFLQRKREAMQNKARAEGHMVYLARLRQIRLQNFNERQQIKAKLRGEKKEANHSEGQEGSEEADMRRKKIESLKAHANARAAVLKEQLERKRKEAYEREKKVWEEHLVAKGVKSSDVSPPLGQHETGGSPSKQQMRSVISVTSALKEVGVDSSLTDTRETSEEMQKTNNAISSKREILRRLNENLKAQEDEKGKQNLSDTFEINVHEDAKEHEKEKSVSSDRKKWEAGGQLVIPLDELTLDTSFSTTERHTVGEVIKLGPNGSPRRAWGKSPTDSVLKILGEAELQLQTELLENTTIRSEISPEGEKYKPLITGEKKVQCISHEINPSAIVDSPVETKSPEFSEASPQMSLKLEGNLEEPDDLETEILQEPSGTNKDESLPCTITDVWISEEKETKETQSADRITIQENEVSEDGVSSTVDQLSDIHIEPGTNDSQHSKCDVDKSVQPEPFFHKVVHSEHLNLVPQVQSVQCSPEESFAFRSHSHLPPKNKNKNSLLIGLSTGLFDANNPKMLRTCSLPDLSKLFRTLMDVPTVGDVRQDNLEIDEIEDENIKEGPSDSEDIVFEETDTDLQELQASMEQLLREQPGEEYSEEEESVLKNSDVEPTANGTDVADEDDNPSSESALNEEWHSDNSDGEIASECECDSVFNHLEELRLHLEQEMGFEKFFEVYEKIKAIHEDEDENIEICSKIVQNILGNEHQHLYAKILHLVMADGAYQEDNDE

[3] = target: T2, Serine/threonine-protein kinase Nek1 (Homo sapiens); details: at 1 µM
[4] = target: T3, Serine/threonine-protein kinase Nek2 (Homo sapiens) (UniProt P51955); details: at 0.1 µM
T3 sequence (whole entry): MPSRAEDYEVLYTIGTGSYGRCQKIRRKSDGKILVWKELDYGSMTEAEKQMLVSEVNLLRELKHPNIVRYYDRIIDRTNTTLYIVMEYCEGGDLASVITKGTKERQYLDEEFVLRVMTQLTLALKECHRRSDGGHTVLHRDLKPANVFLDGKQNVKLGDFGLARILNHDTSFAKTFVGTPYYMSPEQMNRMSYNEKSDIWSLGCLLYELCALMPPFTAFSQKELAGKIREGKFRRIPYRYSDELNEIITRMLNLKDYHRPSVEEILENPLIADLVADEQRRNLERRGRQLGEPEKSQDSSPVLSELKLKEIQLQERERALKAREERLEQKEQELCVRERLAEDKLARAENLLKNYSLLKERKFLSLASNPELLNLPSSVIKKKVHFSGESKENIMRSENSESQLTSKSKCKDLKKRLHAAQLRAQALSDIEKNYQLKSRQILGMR

[5] = target: T3, Serine/threonine-protein kinase Nek2 (Homo sapiens); details: at 1 µM
[6] = target: Serine/threonine-protein kinase Nek6 (Homo sapiens) (UniProt Q9HC98); details: at 0.1 µM
Serine/threonine-protein kinase Nek6 (Homo sapiens), sequence (Q9HC98 whole entry): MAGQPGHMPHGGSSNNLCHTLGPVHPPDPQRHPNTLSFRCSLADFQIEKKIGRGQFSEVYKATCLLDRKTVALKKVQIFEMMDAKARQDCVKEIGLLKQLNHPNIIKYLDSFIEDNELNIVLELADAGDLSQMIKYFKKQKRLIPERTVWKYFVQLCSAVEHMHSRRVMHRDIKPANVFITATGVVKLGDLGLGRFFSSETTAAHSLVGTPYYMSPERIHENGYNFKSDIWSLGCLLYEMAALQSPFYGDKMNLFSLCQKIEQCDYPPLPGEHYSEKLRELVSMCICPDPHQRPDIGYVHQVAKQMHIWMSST

[7] = target: Serine/threonine-protein kinase Nek6 (Homo sapiens) (UniProt Q9HC98); details: at 1 µM
[8] = target: Serine/threonine-protein kinase Nek7 (Homo sapiens) (UniProt Q8TDX7); details: at 0.1 µM
Serine/threonine-protein kinase Nek7 (Homo sapiens), sequence (Q8TDX7 whole entry, looked up): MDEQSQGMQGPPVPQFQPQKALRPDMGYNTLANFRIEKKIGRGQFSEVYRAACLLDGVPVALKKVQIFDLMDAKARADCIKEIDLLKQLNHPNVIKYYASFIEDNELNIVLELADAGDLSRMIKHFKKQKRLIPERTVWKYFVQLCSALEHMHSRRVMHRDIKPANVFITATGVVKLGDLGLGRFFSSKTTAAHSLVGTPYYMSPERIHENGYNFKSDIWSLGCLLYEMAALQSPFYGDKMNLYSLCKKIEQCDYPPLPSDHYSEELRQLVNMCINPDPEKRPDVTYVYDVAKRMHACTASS

[9] = target: Serine/threonine-protein kinase Nek7 (Homo sapiens) (UniProt Q8TDX7); details: at 1 µM
[10] = target: T4, Serine/threonine-protein kinase Nek9 (Homo sapiens) (UniProt Q8TD19); details: at 0.1 µM
T4 sequence (whole entry): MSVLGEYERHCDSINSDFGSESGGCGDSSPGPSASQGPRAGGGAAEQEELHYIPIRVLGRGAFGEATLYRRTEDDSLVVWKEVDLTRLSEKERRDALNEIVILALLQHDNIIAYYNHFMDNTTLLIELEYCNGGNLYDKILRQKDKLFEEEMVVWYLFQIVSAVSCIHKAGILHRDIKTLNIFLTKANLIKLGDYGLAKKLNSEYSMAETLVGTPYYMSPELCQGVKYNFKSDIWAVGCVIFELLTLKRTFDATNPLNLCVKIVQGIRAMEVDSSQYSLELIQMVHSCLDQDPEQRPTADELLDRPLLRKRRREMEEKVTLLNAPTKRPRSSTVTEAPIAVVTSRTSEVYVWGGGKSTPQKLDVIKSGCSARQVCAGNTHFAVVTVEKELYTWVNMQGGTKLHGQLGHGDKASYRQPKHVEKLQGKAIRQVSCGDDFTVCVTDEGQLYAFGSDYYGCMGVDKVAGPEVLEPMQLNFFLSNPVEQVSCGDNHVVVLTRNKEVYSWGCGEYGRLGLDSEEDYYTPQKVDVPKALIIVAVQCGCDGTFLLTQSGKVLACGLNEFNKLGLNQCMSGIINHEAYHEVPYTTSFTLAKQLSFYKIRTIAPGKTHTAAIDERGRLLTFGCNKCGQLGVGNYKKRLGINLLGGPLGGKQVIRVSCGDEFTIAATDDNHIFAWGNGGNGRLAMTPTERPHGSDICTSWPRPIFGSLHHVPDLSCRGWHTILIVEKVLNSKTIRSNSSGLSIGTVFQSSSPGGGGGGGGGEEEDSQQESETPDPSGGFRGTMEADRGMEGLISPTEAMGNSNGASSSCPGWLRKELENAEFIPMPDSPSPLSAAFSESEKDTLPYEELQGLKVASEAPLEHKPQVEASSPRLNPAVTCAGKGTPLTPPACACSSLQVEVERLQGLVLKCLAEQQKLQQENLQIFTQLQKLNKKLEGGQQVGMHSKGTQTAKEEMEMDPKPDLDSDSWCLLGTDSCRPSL

[11] = target: T4, Serine/threonine-protein kinase Nek9 (Homo sapiens); details: at 1 µM
[12] = target: Serine/threonine-protein kinase PLK1 (Homo sapiens) (UniProt P53350); details: at 0.1 µM
Serine/threonine-protein kinase PLK1 (Homo sapiens), sequence (P53350 whole entry): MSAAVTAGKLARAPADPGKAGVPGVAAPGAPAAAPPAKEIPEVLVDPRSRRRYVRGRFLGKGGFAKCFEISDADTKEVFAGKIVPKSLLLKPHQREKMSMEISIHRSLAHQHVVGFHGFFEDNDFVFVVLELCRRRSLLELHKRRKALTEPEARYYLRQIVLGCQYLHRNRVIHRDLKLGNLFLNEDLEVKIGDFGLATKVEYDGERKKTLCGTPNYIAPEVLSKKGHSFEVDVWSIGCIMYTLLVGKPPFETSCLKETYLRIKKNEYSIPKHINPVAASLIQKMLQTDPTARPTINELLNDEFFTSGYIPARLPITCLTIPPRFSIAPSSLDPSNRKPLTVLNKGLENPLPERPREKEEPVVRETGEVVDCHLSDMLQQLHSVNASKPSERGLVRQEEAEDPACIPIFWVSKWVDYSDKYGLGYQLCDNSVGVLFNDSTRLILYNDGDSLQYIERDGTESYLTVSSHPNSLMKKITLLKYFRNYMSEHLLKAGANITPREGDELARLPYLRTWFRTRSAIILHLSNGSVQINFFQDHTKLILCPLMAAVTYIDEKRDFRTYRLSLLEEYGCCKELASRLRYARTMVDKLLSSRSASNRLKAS

[13] = target: Serine/threonine-protein kinase PLK1 (Homo sapiens) (UniProt P53350); details: at 1 µM
[14] = target: T5, Dual specificity protein kinase TTK (Homo sapiens) (UniProt P33981); details: at 0.1 µM
T5 sequence (whole entry): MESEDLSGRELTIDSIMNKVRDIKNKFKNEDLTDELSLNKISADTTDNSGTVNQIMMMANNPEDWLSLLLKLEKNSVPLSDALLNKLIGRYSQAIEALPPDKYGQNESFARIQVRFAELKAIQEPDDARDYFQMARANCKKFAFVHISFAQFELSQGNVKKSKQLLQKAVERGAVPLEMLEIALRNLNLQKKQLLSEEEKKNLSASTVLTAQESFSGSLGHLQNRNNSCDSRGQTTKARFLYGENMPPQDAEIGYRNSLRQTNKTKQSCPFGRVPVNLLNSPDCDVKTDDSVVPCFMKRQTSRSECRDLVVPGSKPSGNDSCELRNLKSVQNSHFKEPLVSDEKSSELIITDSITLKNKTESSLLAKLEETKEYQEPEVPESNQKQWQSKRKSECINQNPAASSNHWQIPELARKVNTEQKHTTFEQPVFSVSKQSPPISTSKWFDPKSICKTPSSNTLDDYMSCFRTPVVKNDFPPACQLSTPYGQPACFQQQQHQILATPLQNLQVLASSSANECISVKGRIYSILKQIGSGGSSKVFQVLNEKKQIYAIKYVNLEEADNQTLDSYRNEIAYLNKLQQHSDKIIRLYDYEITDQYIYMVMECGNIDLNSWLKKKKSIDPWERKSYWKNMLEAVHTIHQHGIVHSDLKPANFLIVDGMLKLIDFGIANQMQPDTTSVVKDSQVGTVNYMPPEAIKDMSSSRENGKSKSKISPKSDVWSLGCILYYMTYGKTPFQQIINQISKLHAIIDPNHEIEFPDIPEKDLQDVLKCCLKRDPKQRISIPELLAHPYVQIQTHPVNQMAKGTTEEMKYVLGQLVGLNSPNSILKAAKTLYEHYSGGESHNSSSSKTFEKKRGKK

[15] = tested on: T6, Receptor-type tyrosine-protein kinase FLT3 (Homo sapiens), P36888 [D835Y]; details: at 1 µM
T6 sequence (whole entry): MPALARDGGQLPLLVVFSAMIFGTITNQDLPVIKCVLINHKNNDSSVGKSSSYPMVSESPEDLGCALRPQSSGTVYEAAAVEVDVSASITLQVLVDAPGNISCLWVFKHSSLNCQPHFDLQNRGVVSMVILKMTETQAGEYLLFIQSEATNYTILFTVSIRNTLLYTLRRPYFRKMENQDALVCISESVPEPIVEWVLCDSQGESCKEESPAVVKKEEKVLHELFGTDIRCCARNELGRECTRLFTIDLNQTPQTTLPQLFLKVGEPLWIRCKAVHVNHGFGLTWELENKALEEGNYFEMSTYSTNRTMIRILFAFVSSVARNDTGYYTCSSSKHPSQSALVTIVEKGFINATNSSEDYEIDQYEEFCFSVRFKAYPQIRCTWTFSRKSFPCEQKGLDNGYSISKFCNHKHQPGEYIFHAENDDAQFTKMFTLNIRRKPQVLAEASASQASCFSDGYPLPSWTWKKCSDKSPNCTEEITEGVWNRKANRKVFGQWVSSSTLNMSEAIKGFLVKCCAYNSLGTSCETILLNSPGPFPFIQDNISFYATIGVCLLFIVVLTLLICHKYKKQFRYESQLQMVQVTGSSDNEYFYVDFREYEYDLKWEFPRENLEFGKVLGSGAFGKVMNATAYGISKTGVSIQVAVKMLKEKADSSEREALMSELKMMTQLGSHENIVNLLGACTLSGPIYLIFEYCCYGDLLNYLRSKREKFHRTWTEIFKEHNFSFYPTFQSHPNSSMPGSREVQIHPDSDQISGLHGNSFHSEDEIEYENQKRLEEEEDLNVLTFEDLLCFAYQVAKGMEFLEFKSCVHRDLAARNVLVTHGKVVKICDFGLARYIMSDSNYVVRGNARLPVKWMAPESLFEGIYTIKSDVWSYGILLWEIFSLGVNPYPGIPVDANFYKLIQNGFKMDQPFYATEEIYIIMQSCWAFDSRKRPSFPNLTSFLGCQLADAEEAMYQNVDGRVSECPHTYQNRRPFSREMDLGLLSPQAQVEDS

[16] = target: Vascular endothelial growth factor receptor 3 (Homo sapiens) (UniProt P35916); details: at 0.1 µM
Vascular endothelial growth factor receptor 3 (Homo sapiens), sequence (P35916 whole entry): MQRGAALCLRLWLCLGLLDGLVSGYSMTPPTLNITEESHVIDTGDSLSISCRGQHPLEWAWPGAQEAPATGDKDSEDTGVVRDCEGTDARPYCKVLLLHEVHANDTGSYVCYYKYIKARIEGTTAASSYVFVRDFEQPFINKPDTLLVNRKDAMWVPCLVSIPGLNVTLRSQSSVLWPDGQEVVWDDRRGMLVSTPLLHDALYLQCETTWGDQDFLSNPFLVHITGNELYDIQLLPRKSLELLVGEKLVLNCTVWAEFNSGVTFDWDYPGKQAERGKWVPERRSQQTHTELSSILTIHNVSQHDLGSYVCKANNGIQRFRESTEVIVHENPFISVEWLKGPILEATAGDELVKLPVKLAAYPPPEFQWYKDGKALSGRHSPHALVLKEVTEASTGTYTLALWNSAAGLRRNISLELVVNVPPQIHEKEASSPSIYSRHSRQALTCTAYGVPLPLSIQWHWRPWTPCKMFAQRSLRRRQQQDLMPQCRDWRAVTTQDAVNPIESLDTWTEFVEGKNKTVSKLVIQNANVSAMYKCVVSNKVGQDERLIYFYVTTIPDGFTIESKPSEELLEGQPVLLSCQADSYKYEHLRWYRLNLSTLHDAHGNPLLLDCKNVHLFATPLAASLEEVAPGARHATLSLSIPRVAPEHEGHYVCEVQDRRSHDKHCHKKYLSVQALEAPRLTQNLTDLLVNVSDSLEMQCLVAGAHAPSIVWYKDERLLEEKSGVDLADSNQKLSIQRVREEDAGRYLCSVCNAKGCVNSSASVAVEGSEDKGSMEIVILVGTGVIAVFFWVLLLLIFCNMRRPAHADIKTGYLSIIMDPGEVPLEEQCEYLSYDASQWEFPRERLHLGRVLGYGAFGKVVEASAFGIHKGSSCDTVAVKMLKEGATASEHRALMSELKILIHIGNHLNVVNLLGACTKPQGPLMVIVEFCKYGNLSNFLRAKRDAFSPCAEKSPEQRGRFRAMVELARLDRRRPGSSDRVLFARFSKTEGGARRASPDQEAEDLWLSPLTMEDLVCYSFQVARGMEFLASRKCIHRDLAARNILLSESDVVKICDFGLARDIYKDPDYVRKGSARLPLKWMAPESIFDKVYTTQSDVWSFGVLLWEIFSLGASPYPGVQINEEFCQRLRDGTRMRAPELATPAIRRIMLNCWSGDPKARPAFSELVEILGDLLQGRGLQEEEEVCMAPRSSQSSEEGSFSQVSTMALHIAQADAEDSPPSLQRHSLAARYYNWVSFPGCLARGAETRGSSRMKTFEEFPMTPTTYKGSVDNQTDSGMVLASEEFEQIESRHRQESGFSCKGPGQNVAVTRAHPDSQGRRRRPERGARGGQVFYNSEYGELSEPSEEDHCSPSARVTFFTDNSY

[17] = target: Vascular endothelial growth factor receptor 3 (Homo sapiens) (UniProt P35916); details: at 1 µM
[18] = target: Macrophage colony-stimulating factor 1 receptor (Homo sapiens) (UniProt P07333); details: at 0.1 µM
Macrophage colony-stimulating factor 1 receptor (Homo sapiens), sequence (P07333 whole entry): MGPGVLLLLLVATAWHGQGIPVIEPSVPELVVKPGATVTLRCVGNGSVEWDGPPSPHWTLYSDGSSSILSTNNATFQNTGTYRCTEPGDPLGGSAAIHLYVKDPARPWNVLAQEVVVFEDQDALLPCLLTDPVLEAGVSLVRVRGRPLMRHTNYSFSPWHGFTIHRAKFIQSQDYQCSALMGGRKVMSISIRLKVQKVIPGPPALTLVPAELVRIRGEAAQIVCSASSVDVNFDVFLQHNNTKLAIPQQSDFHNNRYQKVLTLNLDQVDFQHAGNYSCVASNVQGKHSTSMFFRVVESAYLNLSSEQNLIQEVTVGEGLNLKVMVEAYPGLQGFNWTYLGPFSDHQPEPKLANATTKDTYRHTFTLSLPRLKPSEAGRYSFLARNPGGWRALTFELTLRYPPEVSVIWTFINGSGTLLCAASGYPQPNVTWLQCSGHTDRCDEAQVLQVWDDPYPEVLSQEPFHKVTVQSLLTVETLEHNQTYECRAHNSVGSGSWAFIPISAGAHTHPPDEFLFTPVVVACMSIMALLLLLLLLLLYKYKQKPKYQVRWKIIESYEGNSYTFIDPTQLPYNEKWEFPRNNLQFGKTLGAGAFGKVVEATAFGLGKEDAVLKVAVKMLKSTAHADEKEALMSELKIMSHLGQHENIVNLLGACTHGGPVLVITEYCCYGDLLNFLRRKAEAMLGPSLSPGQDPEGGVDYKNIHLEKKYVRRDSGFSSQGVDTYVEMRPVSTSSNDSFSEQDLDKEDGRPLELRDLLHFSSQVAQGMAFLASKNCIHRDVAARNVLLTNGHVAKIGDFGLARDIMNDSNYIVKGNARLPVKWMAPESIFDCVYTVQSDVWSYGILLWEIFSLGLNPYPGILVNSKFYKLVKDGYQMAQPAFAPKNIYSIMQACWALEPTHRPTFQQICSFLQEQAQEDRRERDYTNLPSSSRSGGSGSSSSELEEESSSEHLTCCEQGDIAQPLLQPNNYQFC

[19] = target: Macrophage colony-stimulating factor 1 receptor (Homo sapiens) (UniProt P07333); details: at 1 µM
[20] = target: Tyrosine-protein kinase Fyn (Homo sapiens) (UniProt P06241); details: at 0.1 µM
Tyrosine-protein kinase Fyn (Homo sapiens), sequence (P06241 2-537 limits assumed): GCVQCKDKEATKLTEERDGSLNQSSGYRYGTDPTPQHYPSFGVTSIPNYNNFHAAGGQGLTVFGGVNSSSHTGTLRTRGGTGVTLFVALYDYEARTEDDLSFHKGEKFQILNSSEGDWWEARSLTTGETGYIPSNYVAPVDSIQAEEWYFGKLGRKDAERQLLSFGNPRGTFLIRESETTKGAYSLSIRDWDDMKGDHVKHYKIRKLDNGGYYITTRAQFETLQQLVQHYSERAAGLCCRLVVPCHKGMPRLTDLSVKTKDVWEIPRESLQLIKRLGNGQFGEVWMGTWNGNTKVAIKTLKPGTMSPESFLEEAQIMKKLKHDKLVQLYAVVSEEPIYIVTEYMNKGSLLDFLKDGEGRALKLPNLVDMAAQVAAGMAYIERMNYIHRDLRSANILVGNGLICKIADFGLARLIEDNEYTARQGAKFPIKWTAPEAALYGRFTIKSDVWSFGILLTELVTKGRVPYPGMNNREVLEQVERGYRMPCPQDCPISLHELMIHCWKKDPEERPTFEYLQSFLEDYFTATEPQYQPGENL

Structure (SMILES)	inhibition [1] [%]	inhibition [2] [%]	inhibition [3] [%]	inhibition [4] [%]	inhibition [5] [%]	inhibition [6] [%]	inhibition [7] [%]	inhibition [8] [%]	inhibition [9] [%]	inhibition [10] [%]	inhibition [11] [%]	inhibition [12] [%]	inhibition [13] [%]	inhibition [14] [%]	inhibition [15] [%]	inhibition [16] [%]	inhibition [17] [%]	inhibition [18] [%]	inhibition [19] [%]	inhibition [20] [%]
CS(=O)(=O)CCNCc1nc(-c2ccc3ncnc(Nc4ccc(OCc5cccc(C(F)(F)F)c5)cc4)c3c2)cs1	2.82	1.67	3.9	2.86	0.5	-0.59	2.66	1.6	5.52	3.06	-0.39	1.34	3.51	3.6	4.19	3.13	2.21	0.88	8.87	1.59
CCS(=O)(=O)c1ccc(OC)c(Nc2nccc(N(C)c3ccc4c(C)n[nH]c4c3)n2)c1	6.37	2.52	2.74	5.67	3.85	2.07	0.72	2.57	5.28	3.29	6.15	4.22	8.94	10.8	-5.27	94.8	104	5.72	32.2	39
